13 compounds from PubChem BioAssay can be followed below.

Assay [1] has as its system Plasmodium falciparum Sir2 (PF13_0152, Sir2A). Nature of the assay: pfSir2 binders on small-molecule microarrays, primary screen, biochemical, small-molecule microarray, 635 nm fluorescence (AID 1098).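 Note: score merges spot fluorescence intensity with its signal-to-noise ratio.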 The following applies: small-molecule microarray binding, fluorescence 635 nm; higher = more signal.
The nature of assay [2]: small-molecule microarray binders of probe aDKK1, primary screen, biochemical, biotinylated probe, 635/667 nm fluorescence (AID 1099).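 Note: score merges 667nm spot fluorescence with signal to noise across triplicate slides; reference of the scale not given here.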 Particulars: higher = more signal.
The nature of assay [3]: small-molecule microarray binders of probe aCHRDL2, primary screen, biochemical, biotinylated probe, 635/667 nm fluorescence (AID 1100). Particulars: higher = more signal.
Assay [4] in a line: splicing luciferase reporter signal modulators, primary screen, spliceosome inhibition project, cell-based, HEK293, splice +/- reporter (AID 1101).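 Note: HEK293 cells carrying a splicing-competent luciferase reporter gene; test concentration not given here.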 Particulars: luminescence, 24 h, higher = more signal, called active from +8 up or from −8 down. In general terms: Reporter assays use an easily measured gene product as a stand-in for the process of interest.
The target in assay [5] is Fibroblast growth factor 10 (Homo sapiens) (UniProt O15520). Nature of the assay: FGF10 binders on small-molecule microarrays, primary screen, biochemical, small-molecule microarray, 635 nm fluorescence (AID 1102). Particulars: FGF10 binding, fluorescence 635 nm, higher = more signal.
Fibroblast growth factor 10 (Homo sapiens), sequence (O15520 whole entry, looked up): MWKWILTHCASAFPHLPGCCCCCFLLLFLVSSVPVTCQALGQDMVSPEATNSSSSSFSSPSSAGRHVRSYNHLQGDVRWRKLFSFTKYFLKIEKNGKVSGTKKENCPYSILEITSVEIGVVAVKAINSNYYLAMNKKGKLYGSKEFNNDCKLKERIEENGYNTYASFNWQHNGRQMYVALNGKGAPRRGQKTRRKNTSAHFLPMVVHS
For assay [6], the system named is glycogen synthase kinase-3 (GSK3A per assay name; protocol says GSK3B). Nature of the assay: GSK3 binders on small-molecule microarrays, primary screen, biochemical, small-molecule microarray, 635 nm fluorescence, GSK3A (AID 1103). Note: the record names both GSK3A and GSK3B. The following applies: small-molecule microarray binding, fluorescence 635 nm; higher = more signal.
For assay [7], the target named is Epidermal growth factor receptor (Homo sapiens) (UniProt P00533). Nature of the assay: EGFR binders on small-molecule microarrays, primary screen, biochemical, small-molecule microarray, 635 nm fluorescence (AID 1104).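 Note: score merges 667 nm emission intensity with spot signal to noise over triplicate slides.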 The following applies: EGFR binding, higher = more signal.
Epidermal growth factor receptor (Homo sapiens), sequence (P00533 whole entry, looked up): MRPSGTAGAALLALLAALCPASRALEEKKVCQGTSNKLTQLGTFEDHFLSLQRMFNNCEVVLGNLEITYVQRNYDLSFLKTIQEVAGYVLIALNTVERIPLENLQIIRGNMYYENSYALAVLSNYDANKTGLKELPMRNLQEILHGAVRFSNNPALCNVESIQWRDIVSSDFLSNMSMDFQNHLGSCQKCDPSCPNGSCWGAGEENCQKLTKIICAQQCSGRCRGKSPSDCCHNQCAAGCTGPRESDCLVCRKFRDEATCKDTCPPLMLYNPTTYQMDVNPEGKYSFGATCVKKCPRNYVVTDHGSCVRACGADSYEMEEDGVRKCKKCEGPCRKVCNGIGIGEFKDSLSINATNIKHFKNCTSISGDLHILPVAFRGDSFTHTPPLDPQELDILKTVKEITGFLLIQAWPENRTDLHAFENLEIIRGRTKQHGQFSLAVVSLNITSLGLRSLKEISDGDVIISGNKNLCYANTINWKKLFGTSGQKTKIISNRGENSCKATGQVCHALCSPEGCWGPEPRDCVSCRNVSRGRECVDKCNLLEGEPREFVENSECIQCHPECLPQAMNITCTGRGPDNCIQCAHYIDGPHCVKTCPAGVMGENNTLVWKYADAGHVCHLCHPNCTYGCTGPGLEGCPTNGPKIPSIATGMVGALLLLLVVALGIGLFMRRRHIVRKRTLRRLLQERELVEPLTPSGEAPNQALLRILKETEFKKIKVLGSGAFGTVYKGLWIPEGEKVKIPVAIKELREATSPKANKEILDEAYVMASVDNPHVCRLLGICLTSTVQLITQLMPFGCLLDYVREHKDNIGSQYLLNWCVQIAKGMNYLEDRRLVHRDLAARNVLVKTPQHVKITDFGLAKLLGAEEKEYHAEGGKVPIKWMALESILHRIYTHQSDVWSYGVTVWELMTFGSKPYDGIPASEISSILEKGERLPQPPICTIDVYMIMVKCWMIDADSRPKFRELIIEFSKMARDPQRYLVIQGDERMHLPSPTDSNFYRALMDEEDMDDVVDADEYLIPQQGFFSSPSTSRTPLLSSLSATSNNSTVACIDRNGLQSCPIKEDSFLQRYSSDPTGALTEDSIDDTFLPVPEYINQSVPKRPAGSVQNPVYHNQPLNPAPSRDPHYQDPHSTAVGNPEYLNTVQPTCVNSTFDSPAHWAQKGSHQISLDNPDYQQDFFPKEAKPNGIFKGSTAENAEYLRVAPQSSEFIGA
For assay [8], the target named is Follistatin-related protein 3 (Homo sapiens) (UniProt O95633). Nature of the assay: FSTL3 binders on small-molecule microarrays, primary screen, biochemical, small-molecule microarray, 635 nm fluorescence (AID 1105).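 Note: score merges emission near 667 nm and signal to noise per printed spot across three slides.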 The following applies: FSTL3 binding, higher = more signal.
Follistatin-related protein 3 (Homo sapiens), sequence (O95633 whole entry, looked up): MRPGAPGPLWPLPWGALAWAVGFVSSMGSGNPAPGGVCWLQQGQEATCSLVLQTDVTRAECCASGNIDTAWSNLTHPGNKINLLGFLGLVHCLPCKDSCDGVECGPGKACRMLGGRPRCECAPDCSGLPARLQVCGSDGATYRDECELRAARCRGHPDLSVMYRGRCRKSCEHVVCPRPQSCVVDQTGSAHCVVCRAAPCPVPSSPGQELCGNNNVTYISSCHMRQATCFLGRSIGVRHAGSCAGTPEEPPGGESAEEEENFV
Assay [9] concerns the target Dickkopf-related protein 1 (Homo sapiens) (UniProt O94907). In words: DKK1 binders on small-molecule microarrays, primary screen, biochemical, small-molecule microarray, 635 nm fluorescence scan (AID 1106).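 Note: score merges emission near 667 nm with signal to noise over three replicate slides.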 The following applies: DKK1 binding, higher = more signal.
Assay [10] concerns Inhibin beta A chain (activin A). In words: INHBA (activin A) binders on microarrays, primary screen, biochemical, small-molecule microarray, 635 nm fluorescence scan (AID 1107).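 Note: mouse activin A protein probed at 4.33 µg/mL on printed slides; score merges bound-protein fluorescence near 667 nm with spot signal-to-noise.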 Particulars: small-molecule microarray binding, higher = more signal.

The source made the active and inactive calls.

Dickkopf-related protein 1 (Homo sapiens), sequence (O94907 whole entry, looked up): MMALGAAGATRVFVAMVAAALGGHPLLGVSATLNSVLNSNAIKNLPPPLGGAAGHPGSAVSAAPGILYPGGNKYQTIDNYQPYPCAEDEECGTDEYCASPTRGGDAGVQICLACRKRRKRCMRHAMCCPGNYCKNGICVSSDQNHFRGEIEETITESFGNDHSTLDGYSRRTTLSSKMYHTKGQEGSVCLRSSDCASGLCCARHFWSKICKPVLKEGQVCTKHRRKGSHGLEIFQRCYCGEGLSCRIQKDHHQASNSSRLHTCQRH

For the compound `COCCOC(=O)N1C(=O)[C@@]2(c3cc(C#CC4(O)CCCCCC4)ccc31)[C@H](C(=O)N1CCc3cc(OC)c(OC)cc3C1)[C@H]1C(=O)O[C@H](c3ccccc3)[C@H](c3ccccc3)N1[C@@H]2c1ccc(OCCO)cc1`, the composite z-score is 0.868 in assay [1]; -0.208 in [2]; -0.219 in [3]; 0.891 in assay [5]; 1.3 in assay [6]; 0.626 in assay [7]. For the same compound, the composite z-score came out at 1.04 in [8], 0.95 in [9] and 0.25 in assay [10]. In addition, the z-score in [4] is 0.058 (inactive).

For `CCOC(=O)C[C@H]1[C@H](OC(=O)c2cc3ccccc3oc2=O)[C@@H](NC(=O)c2ccc3ccccc3n2)c2cc(OCCCO)ccc2N1C(=O)Cc1ccc(OC)cc1`, the composite z-score in assay [1] is 0.915; in assay [2] it was -0.207; in assay [3], -0.427; in [5], 1.01; in [6], 1.06; in [7], 0.442. For the same compound, the results for the composite z-score in assay [8], in assay [9] and in assay [10] were 1.2, 0.707 and 0.288, respectively. Further, the z-score in [4] was -0.362 (inactive).

With `[N-]=[N+]=Nc1ccccc1C[C@]1(C(=O)NCCN2CCOCC2)COC(c2ccc(OCCCO)cc2)=N1`, the composite z-score in assay [1] was 1.01; in assay [2], 0.424; in [3], 0.909; in [5], 0.318; in [6], 1.3; in [7] it was -0.408. Further, the composite z-score is -0.264 in [8], 0.234 in assay [9] and 0.472 in [10]. Also, in [4], the z-score was -0.388 (inactive).

With `COCCOC(=O)N1C(=O)[C@@]2(c3cc(C#CC4(O)CCCCCC4)ccc31)[C@H](C(=O)Nc1nc3ccccc3s1)[C@H]1C(=O)O[C@H](c3ccccc3)[C@H](c3ccccc3)N1[C@@H]2c1ccc(O)cc1`, the composite z-score was 1.26 in assay [1]; 0.316 in assay [2]; 0.407 in assay [3]; 0.992 in assay [5]; 1.29 in assay [6]; 0.605 in assay [7]. The results for the composite z-score in assay [8], in assay [9] and in assay [10] were 1.3, 0.875 and 0.363, respectively. Moreover, in [4], the z-score was 1.36 (inactive).

Regarding `COc1ccc(C#Cc2ccc3c(c2)[C@]2(C(=O)N3)[C@H](c3ccc(OCCO)cc3)N3[C@H](c4ccccc4)[C@H](c4ccccc4)OC(=O)[C@H]3[C@@H]2C(=O)NC[C@H](O)c2ccccc2)cc1`, the composite z-score in [1] was 0.614; in assay [2], 0.0477; in assay [3] it was -0.0975; in [5], 0.882; in [6], 0.72; in [7], 0.342. Besides, the composite z-score in [8] is 1.08; in assay [9], 0.301; in assay [10], -0.177. In addition, the z-score in assay [4] was -0.124 (inactive).

As to `C=C(/C(=C/C[C@H](OC(=O)c1ccncc1)c1ccc(CO)o1)c1cnc2ccccc2c1)C(C)C`, the composite z-score in [1] was 0.614; in assay [2], -0.173; in assay [3], -0.304; in assay [5] it was 1.41; in [6], 1.16; in assay [7] it was 0.932. Moreover, the figures for the composite z-score in [8], in assay [9] and in assay [10] were 1.46, 0.791 and 1.81, respectively. Also, the z-score in [4] was 0.984 (inactive).

As to `CC(CO)N1C(=O)[C@@H]2[C@H]3C(=O)OCC=C[C@H]3OC23C=CCN(Cn2nnc4ccccc42)C(=O)[C@@H]13` (stereo not given in full), the composite z-score in [1] is 0.996; in assay [2], -0.162; in assay [3] it was 0.238; in assay [5] it was -0.78; in assay [6], -0.778; in [7] it was -1.29. Also, the composite z-score is -1.13 in assay [8], -0.586 in assay [9] and 0.647 in assay [10]. Besides, in assay [4], the z-score is 1.12 (inactive).

`CC1CC/C=C\[C@H]2OC34C=CCN(c5ccc6ccccc6c5)C(=O)[C@H]3N(CCCO)C(=O)[C@@H]4C2C(=O)O1` (stereo not given in full): the composite z-score is 0.0565 in assay [1]; -0.179 in assay [2]; 1.07 in assay [3]; -1.32 in assay [5]; -0.592 in assay [6]; -1.2 in assay [7]. Also, the values for the composite z-score in assay [8], in [9] and in [10] were -0.912, -2.16 and -0.223, respectively. In assay [4], the z-score is 0.738 (inactive).

For `COCC(=C=CC[C@H](O)c1ccc(OCCO)cc1)CCO`, the composite z-score in assay [1] was 1.09; in assay [2], 0.0019; in [3], 0.273; in assay [5], 0.4; in [6] it was 0.42; in [7], -0.211. Also, the composite z-score in assay [8] came to 0.593; in assay [9], 0.0604; in assay [10], 1.43. The z-score in assay [4] was -0.51 (inactive).

`CCOC(=O)C1=CC[C@@H](c2ccccc2F)N(S(=O)(=O)c2ccc(C)cc2)[C@H]1c1ccccc1`: the composite z-score was 0.441 in assay [1]; 0.128 in assay [2]; -0.106 in [3]; 0.801 in assay [5]; 1.16 in assay [6]; 0.486 in assay [7]. For the same compound, the composite z-score is 0.766 in [8], 0.253 in assay [9] and 0.713 in assay [10]. Further, in assay [4], the z-score is -1.12 (inactive).

Take `[N-]=[N+]=Nc1ccccc1C[C@]1(C(=O)NCC(O)CO)COC(c2ccc(OCCCO)cc2)=N1` (stereo not given in full): the composite z-score was 0.989 in assay [1]; 0.72 in assay [2]; 1.18 in assay [3]; -0.582 in assay [5]; -0.269 in assay [6]; -0.603 in assay [7]. For the same compound, the composite z-score in [8] is -1.14; in assay [9], -0.975; in [10], 1.16. In assay [4], the z-score was 0.173 (inactive).

For `O=C(Cc1ccccc1)[C@H]1C2C=CCCC(c3ccccc3)=C2CN1Cc1ccccc1` (stereo not given in full), the composite z-score in assay [1] was -0.313; in assay [2] it was -0.138; in [3], -0.191; in assay [5], -0.0435; in [6] it was -0.117; in assay [7] it was -0.097. The composite z-score in assay [8] was -0.137; in assay [9] it was 0.191; in assay [10] it was 0.707. In addition, in [4], the z-score was -0.445 (inactive).

On to `C=CCNC(=O)[C@@H]1[C@H]2C(=O)O[C@H](c3ccccc3)[C@H](c3ccccc3)N2[C@H](c2ccc(O)cc2)[C@@]12C(=O)N(C(=O)OCCOC)c1ccc(C#CC3=CCCCC3)cc12`, for which the composite z-score is 1.04 in [1]; -0.122 in assay [2]; -0.294 in assay [3]; 0.965 in [5]; 1.29 in assay [6]; 0.714 in assay [7]. Also, the results for the composite z-score in assay [8], in assay [9] and in [10] were 1.09, 0.53 and 0.492, respectively. In [4], the z-score is -1.19 (inactive).
